# FBPA coupling cs: coupling enzyme interference in Giardia aldolase counter-screen. coupling enzyme system counterscreen, AmpLite Red fluorescence. activity change, negative = inhibition, % at 58.2 µM, hits read low. 290,000 compounds, 0.67% hits; in the data active = activity change below about -30%
#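 First, compound is pin-transferred into glyceraldehyde-3-phosphate coupling-enzyme reagent at 57.5 uM final and held 10 min at RT. Next, substrate, coupling system and AmpLite Red are added. After 20 min RT, fluorescence (525/598 nm) is read.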
# USP2a inh: inhibitors of human ubiquitin-specific protease USP2a; USP2 core, Ub-CHOP2 coupled fluorogenic reporter, 485/531; Potency, µM (highest dose often 38.3 µM), inactives show at the top dose activity change, negative = inhibition, most hits filed as inhibitors; 330,000 compounds, 0.01% hits; AID 463254;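 also: potency is read from the fitted curve at half-maximal effect; plate controls were DMSO wells for no effect and full inhibition by NEM control for full effect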
#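 USP2 core (10nM final) preincubated 30min RT with compound in 20mM Tris-HCl pH 8.0, 2mM CaCl2, 2mM beta-mercaptoethanol, 0.05% CHAPS; 25nM Ub-CHOP2 plus 25nM reporter substrate added, fluorescence (Ex485/Em531) read after 60min.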
# VDR inhibitor: inhibitors of human vitamin D receptor | VDR-SRC2-3 peptide fluorescence polarization, 2 h | 400,000 compounds, 0.93% hits | P11473 | Potency, µM, inactives show max response, negative = inhibition, hits mostly inhibitors; also: potency is read from the fitted curve at half-maximal effect
#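 Fluorescence polarization assay of small-molecule disruption of VDR binding to coregulator peptide SRC2-3. Compounds and controls pin-transferred, then read after 2 h incubation at ambient room temperature.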
# USP1 inh: blocks the human USP1/UAF1 deubiquitinase complex; recombinant USP1/UAF1, Ub-Rhodamine cleavage fluorescence; O94782; Potency, µM (top dose mostly 57.1 µM), inactives show at the top dose activity change, negative = inhibition, actives largely listed as inhibitors; AID 743255; 390,000 compounds, 0.23% hits; also: potency is read from the fitted curve at half-maximal effect; nearly all actives have a fitted effect of over 60% in size
#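 1 nM enzyme complex + cpd, 15 min RT; start with Ub-Rho 150nM final; kinetic fluorescence ex 480/em 540, 6 reads q60 s. Buffer 50mM HEPES pH 7.8, 0.5mM EDTA, 0.1 mg/ml BSA, 1mM TCEP, 0.01% Tween-20.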
# PLK1 PBD inh: inhibitors of human PLK1 polo-box domain binding. Potency, µM, for the others: max response, negative = inhibition, hits mostly inhibitors. 360,000 compounds, 2.8% hits. Plk1 PBD binding of FITC phosphopeptide, fluorescence polarization; also: potency is read from the fitted curve at half-maximal effect; series mostly up to about 57 µM; nearly all actives have a fitted effect of over 65% in size
# GALK inh: galactokinase (human) inhibition. P51570. Purified GALK, Kinase-Glo residual ATP luminescence. Potency, µM (doses to about 57.5 µM), for inactives: top-dose activity change, negative = inhibition, actives largely listed as inhibitors. 270,000 compounds, 0.007% hits. AID 1868; also: potency is read from the fitted curve at half-maximal effect
#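 GALK at 5 nM final was combined with compound, 35 uM ATP and 100 uM galactose in HEPES pH8.0 with MgCl2 and DTT. The reaction ran one hour at room temperature before luminescent ATP detection.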
# Numbers without * were called inactive; ? = inconclusive; nt = no result given. Only some compounds are listed: those with a hit (about 3.2% of all), similar ones and a draw of the others. Unless noted, calls follow the shape of the dose curve; as a rule, active = well fitted curve in the direction sought with a large enough effect; inconclusive = small, poorly fitted or top-dose-only effect, or another doubt; inactive = no such curve, though single readings can be large; an effect the other way counts as inactive or inconclusive. Unless noted, % is scaled to controls: 0 for no effect and ±100 for the full control effect.
SMILES,FBPA coupling cs,USP2a inh,VDR inhibitor,USP1 inh,PLK1 PBD inh,GALK inh
O=C(NNC(=S)NC(=O)c1ccc(Br)cc1)c1cccc([N+](=O)[O-])c1,7,2%,?,-11%,27µM*,3%
Cc1nn(-c2ccccc2)c2c1C1(C(=O)N(C)c3ccccc31)C(C#N)=C(N)O2 (centres undefined),-44*,4%,-8%,-13%,?,-1%
CNC(=O)C1CCN(S(=O)(=O)c2c(C)noc2/C=C/N(C)C)CC1,0,3%,?,-24%,27µM*,-6%
CCOc1ccccc1NC(=S)Nn1cnnc1,nt,-1%,40µM*,-7%,2.4µM*,-9%
CCn1c(=O)c(-c2nc3ccccc3[nH]2)c(O)c2ccccc21,0,2%,-3%,-15%,-7%,-1%
O=C(Nc1ccccc1Br)c1cc[n+]([O-])cc1,1,3%,-18%,-18%,4%,14%
COc1ccc(CNC(=O)CN2C(=O)COc3ccc(S(=O)(=O)N4CCCCCC4)cc32)cc1,nt,nt,1%,-6%,nt,nt
O=C(O)[C@@H]1CCCN1C(=O)c1ccco1,-1,1%,-6%,1%,-2%,-2%
COC(=O)c1cn(C(=O)c2ccc(C)cc2)c2ccccc12,-7,0%,-13%,-10%,19µM*,-3%
CCOC(=O)C(NC(=O)Nc1ccc(O)cc1)(c1ccccc1)C(F)(F)F (centres undefined),-39*,1%,11%,-25%,-7%,0%
Cc1cc[n+](CC(=O)c2cccc([N+](=O)[O-])c2)c2ccccc12,-1,-1%,16%,-22%,-3%,2%
C=CCOn1c(-n2nc(C)cc2C)nc2ccccc2c1=O,0,6%,-10%,-6%,-17%,-2%
CCOC(=O)c1c(-c2ccc(-c3ccccc3)cc2)csc1NC(=O)C1C2CCC(O2)C1C(=O)O (centres undefined),11,1%,-20%,-17%,11µM*,2%
CC(C)C(Cl)=NOC(=O)Nc1ccc(S(N)(=O)=O)cc1,nt,nt,?,-22%,8.4µM*,nt
COc1ccc(NS(=O)(=O)c2cccc(C(=O)NCC3CCCO3)c2)cc1 (centres undefined),nt,0%,-9%,-12%,-8%,nt
CCOC(=O)C1=NOC2C3CC(C12)C1C(=O)N(CCc2ccc(OC)c(OC)c2)C(=O)C31 (centres undefined),1,-25%,-11%,-5%,27µM*,-2%
Cn1c(=O)c2c(nc(CN3CCOCC3)n2CC(=O)c2ccccc2)n(C)c1=O,nt,nt,4%,-18%,2%,nt
CC(=O)Nc1ccc(SCCN2CCN(CC(C)C)CCC2=O)cc1,3,nt,50µM*,nt,nt,nt
N#C/C(=N\Nc1ccc(S(=O)(=O)N2CCCCCC2)cc1)C(N)=S,5,-1%,?,1%,15µM*,-2%
O=C(O)CCN1C(=O)/C(=C/c2cn(-c3ccccc3)nc2-c2cccs2)SC1=S,-1,3%,?,?,30µM*,0%
CC(=O)OCC1=C(C(=O)O)N2C(=O)C(NC(=O)COc3ccc(F)cc3)C2SC1 (centres undefined),nt,2%,7%,-3%,?,nt
Cc1noc(NS(=O)(=O)c2ccc(N/C=C\C(=O)c3cccc4ccccc34)cc2)c1C,11,?,?,-10%,24µM*,-4%
COC(=O)c1c(N)sc(C(=O)N2CCOCC2)c1C,0,5%,0%,4%,-19%,1%
CCN(CC)C(=O)CN1C(=O)/C(=C/c2ccccc2)SC1=S,3,0%,?,-19%,27µM*,-2%
C/C(CC(=O)NC(C)(C)C)=N\NC(=O)c1ccccc1N,2,6%,-17%,0%,24µM*,1%
SMILES,FBPA coupling cs,USP2a inh,VDR inhibitor,USP1 inh,PLK1 PBD inh,GALK inh
CCN(CC)S(=O)(=O)c1ccc(C)c(NC(=O)CN2CCN(Cc3ccccc3)CC2)c1,1,0%,-5%,-25%,1%,-4%
CC(C)CC(=O)Nc1nc(=S)ss1,4,0%,?,-6%,17µM*,1%
C#CCOCCOCCOCCNc1nc(N2CCN(C(=O)[C@H](CC(N)=O)n3cc([C@@H](N)CC(N)=O)nn3)CC2)nc(N2CCN(C(=O)[C@H](CC(N)=O)n3cc([C@@H](N)CC(N)=O)nn3)CC2)n1,nt,3%,7%,-12%,-4%,nt
CCc1ccc(NC(=S)N2CCC(NC(=O)c3ccccc3OC)CC2)cc1,-1,4%,5%,-2%,-6%,-1%
Cc1ccc(CSc2nc3c(c(=O)[nH]c(=O)n3C)n2CCC(C)C)cc1,2,-1%,-12%,-15%,-16%,2%
CCc1cc2c(SCC#N)ncnc2s1,4,0%,5%,-18%,27µM*,3%
Cc1ccc2c(c1)N(CC(=O)NC1CCCCCC1)C(=O)c1cccnc1O2,1,3%,-15%,-19%,-4%,-4%
O=C(Cn1nc(C(=O)O)c2ccccc2c1=O)Nc1ccc(F)cc1F,8,0%,0%,-25%,-2%,-2%
COc1ccc(NC(=O)/C(Cl)=C(/Cl)S(=O)(=O)Cc2ccccc2)cn1,0,4%,35µM*,?,5.3µM*,-3%
COc1cc(C(=O)CCN2CCC(c3ccccc3)C2)cc(OC)c1OC (centres undefined),0,6%,?,-5%,27µM*,-1%
Cc1c(N=C2C=CC(=O)c3ccccc32)c(=O)n(-c2ccccc2)n1C,-52*,1%,?,32µM*,19µM*,2%
Cc1cnc(CNc2cc(-c3ccc4c(c3)OCO4)ncn2)cn1,-1,nt,-14%,nt,nt,nt
Cc1ccc(NC(=O)Nc2c(C)n(C)n(-c3ccccc3)c2=O)cc1C,-1,4%,?,-15%,21µM*,-3%
COc1ccc(CC(=S)N2CCOCC2)cc1,1,0%,-15%,-15%,7.5µM*,1%
CCSc1ncnc2sc3c(c12)CCC3,5,0%,5%,-8%,-1%,3%
CC1(CCc2ccc(O)cc2)NC(=O)NC1=O (centres undefined),4,5%,-7%,-18%,-1%,3%
CCOC(=O)c1cc(-c2ccccc2)sc1NC(=O)CC,2,6%,?,-24%,21µM*,0%
CC(Oc1ccc2c3c(c(=O)oc2c1)CCCC3)C(=O)NCCCn1ccnc1 (centres undefined),0,2%,3%,-21%,-2%,0%
COc1cc(/C=C2\C(=N)N3N=C(S(C)(=O)=O)SC3=NC2=O)ccc1OS(=O)(=O)c1ccccc1,nt,-1%,nt,nt,nt,?
COc1ccc(N2C(S)=C(C#N)C(=O)NC2c2ccco2)cc1 (centres undefined),2,-1%,40µM*,0%,?,nt
Cc1cc(=O)n(CCCO)c(O)c1C#N,-38*,4%,8%,-23%,-5%,-1%
Cc1cn(CC(=O)NCCc2ccccn2)c(=O)[nH]c1=O,nt,nt,-7%,-18%,21µM*,nt
